Among the test systems are DU-145 prostate; K-562 leukemia; MALME-3M melanoma; MDA-MB-231 breast; RXF 393 renal; SF-268 CNS; SF-295 CNS; SF-539 CNS; UACC-257 melanoma; M14 melanoma; HCT-15 colon; HT29 colon; SNB-75 CNS; SNB-19 CNS; U251 CNS; PC-3 prostate; SK-MEL-5 melanoma; UACC-62 melanoma; LOX IMVI melanoma; SK-MEL-28 melanoma.
Experiment in all cases: NCI-60 one-dose screen, 48 h (100 = growth as untreated, 0 = no growth, -100 = all killed)
Holding throughout (conditions): 10 µM unless noted

Values joined by “and” are separate entries in the source; they are usually repeats but may differ in a detail not shown here. Identical values can stand only once. About 83,000 compounds went through this panel and 20% of them were active in at least one assay; those are over-represented in the sample as a whole.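 Activity criterion: percent growth below 10, measured after cells in 96-well plates were exposed to a single compound concentration for 48 hours.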 Active and inactive are the calls of the source.

On to `CC(C)[C@H]1c2[nH]c3ccccc3c2C[C@H]2C(=O)N(CCCCCCC(=O)NO)CC(=O)N12`, for which the growth is 92.4% (inactive) with DU-145 prostate; 60.6% (inactive) in the assay on K-562 leukemia; 31.1% (inactive) with MALME-3M melanoma; 92.5% (inactive) in the assay on MDA-MB-231 breast; 87% (inactive) in the assay with RXF 393 renal; 107% (inactive) with SF-268 CNS. For the same compound, the growth with SF-295 CNS was 95.2% (inactive); with SF-539 CNS, 73.6% (inactive); in the assay with UACC-257 melanoma it was 57.7% (inactive); in the assay with M14 melanoma it was 82.2% (inactive); in the assay with HCT-15 colon, 97.5% (inactive); with HT29 colon, 77.4% (inactive). For the same compound, the growth is 62.9% (inactive) in the assay on SNB-75 CNS; 86.7% (inactive) in the assay with SNB-19 CNS; 81% (inactive) in the assay on U251 CNS; 86% (inactive) with PC-3 prostate; 75% (inactive) in the assay on SK-MEL-5 melanoma; 56.2% (inactive) in the assay on UACC-62 melanoma. The results for the growth in the assay on LOX IMVI melanoma and with SK-MEL-28 melanoma were 72.7% (inactive) and 71.7% (inactive), respectively.
For the compound `CC(=O)N(O)CCCCCNC(=O)CCC(=O)N(O)CCCCCNC(=O)CCC(=O)N(O)CCCCCN(CCCCCCCCCC[P+](c1ccccc1)(c1ccccc1)c1ccccc1)CCCCCCCCCC[P+](c1ccccc1)(c1ccccc1)c1ccccc1`, the growth is 14.9% (inactive) in the assay with DU-145 prostate; 9.98% (active) in the assay on K-562 leukemia; -17.4% (active) in the assay with MALME-3M melanoma; 16.4% (inactive) in the assay with MDA-MB-231 breast; -9.88% (active) with RXF 393 renal; 16.2% (inactive) in the assay on SF-268 CNS. Further, the growth in the assay with SF-295 CNS was 12.7% (inactive); in the assay on SF-539 CNS, -8.94% (active); in the assay with UACC-257 melanoma, -10.9% (active); in the assay on M14 melanoma, 11% (inactive); in the assay with HCT-15 colon, 51.1% (inactive); in the assay with HT29 colon, 5.49% (active). For the same compound, the growth was -11% (active) with SNB-75 CNS; 17.2% (inactive) in the assay on SNB-19 CNS; 6.66% (active) in the assay with U251 CNS; 19.6% (inactive) in the assay with PC-3 prostate; -45.9% (active) in the assay with SK-MEL-5 melanoma; -10.6% (active) in the assay with UACC-62 melanoma. In addition, the figures for the growth in the assay with LOX IMVI melanoma and in the assay with SK-MEL-28 melanoma were -15% (active) and 13.4% (inactive), respectively.
For `CCCCCCCCCC(=O)NC(C)(C)C(=O)N1CCC[C@H]1C(=O)N[C@@H](CC(C)C)C(=O)N[C@@](C)(CC)C(=O)N[C@@H](CCC(N)=O)C(=O)N[C@H](CCC(N)=O)C(=O)NC(C)(C)C(=O)NC(C)(C)C(=O)N[C@@H](CCC(N)=O)C(=O)N[C@H](CC(C)C)C(=O)N[C@H](CO)CC(C)C`, the growth with DU-145 prostate is -97.6% (active) and -52.1% (active); in the assay with K-562 leukemia, -81.3% (active) and 23% (inactive); in the assay with MALME-3M melanoma, -91.4% (active) and -84.4% (active); with MDA-MB-231 breast it was -92.8% (active) and -95.8% (active); in the assay on RXF 393 renal, -92.3% (active) and -46.4% (active); with SF-268 CNS, -68.6% (active) and -46.2% (active). Also, the growth in the assay on SF-295 CNS was -92.1% (active) and -84.6% (active); in the assay on SF-539 CNS, -97.7% (active) and -99% (active); in the assay on UACC-257 melanoma, -95% (active) and -74% (active); in the assay with M14 melanoma, -77.5% (active) and -65.7% (active); in the assay with HCT-15 colon, -79.6% (active) and 23.1% (inactive); in the assay on HT29 colon, -51.5% (active) and -46.3% (active). Also, the growth was -66.3% (active) and -94% (active) with SNB-75 CNS; -96.3% (active) and -99% (active) with SNB-19 CNS; -92% (active) and -81.5% (active) in the assay with U251 CNS; -94.1% (active) and -55.4% (active) in the assay with PC-3 prostate; -96.7% (active) and -93.7% (active) in the assay on SK-MEL-5 melanoma; -96.7% (active) and -91.7% (active) in the assay on UACC-62 melanoma. Besides, the growth with LOX IMVI melanoma was -91.5% (active) and -88.4% (active); with SK-MEL-28 melanoma, -97.9% (active) and -99.9% (active).
As for `NS(=O)(=O)c1ccc(Nc2nc(N/N=C/C=C/c3ccccc3)nc(Nc3ccccc3)n2)cc1`, the growth with DU-145 prostate was 42.5% (inactive); with K-562 leukemia it was 27.1% (inactive); in the assay on MALME-3M melanoma, 50.7% (inactive); in the assay on MDA-MB-231 breast, 47.9% (inactive); with RXF 393 renal, -8.45% (active); with SF-268 CNS, 46% (inactive). Also, the growth with SF-295 CNS was 44.5% (inactive); with SF-539 CNS, 39.4% (inactive); in the assay with UACC-257 melanoma it was 79.2% (inactive); with M14 melanoma, 40.3% (inactive); in the assay on HCT-15 colon, 45% (inactive); with HT29 colon, 34.6% (inactive). In addition, the growth with SNB-75 CNS is 43% (inactive); in the assay on SNB-19 CNS, 48.4% (inactive); in the assay on U251 CNS it was 51.1% (inactive); in the assay on PC-3 prostate it was 47.5% (inactive); with SK-MEL-5 melanoma, 40.3% (inactive); in the assay with UACC-62 melanoma, 66.4% (inactive). Also, the figures for the growth in the assay on LOX IMVI melanoma and in the assay on SK-MEL-28 melanoma were 27.3% (inactive) and 60.3% (inactive), respectively.
`O=C1Nc2ccc(F)cc2/C1=C\C(=O)c1ccc(NS(=O)(=O)c2ccccc2)cc1`: the growth was 92.1% (inactive) in the assay on DU-145 prostate; 49.1% (inactive) in the assay with K-562 leukemia; 79.7% (inactive) in the assay with MALME-3M melanoma; 90.4% (inactive) with MDA-MB-231 breast; 72.3% (inactive) in the assay with RXF 393 renal; 97.9% (inactive) in the assay on SF-268 CNS. Moreover, the growth was 96.4% (inactive) in the assay on SF-295 CNS; 97.5% (inactive) in the assay with SF-539 CNS; 95.9% (inactive) in the assay on UACC-257 melanoma; 90.7% (inactive) with M14 melanoma; 59.7% (inactive) with HCT-15 colon; 81% (inactive) in the assay with HT29 colon. Besides, the growth is 76.1% (inactive) in the assay on SNB-75 CNS; 95.6% (inactive) in the assay with SNB-19 CNS; 94.1% (inactive) with U251 CNS; 92% (inactive) in the assay with PC-3 prostate; 97.3% (inactive) in the assay with SK-MEL-5 melanoma; 77.7% (inactive) with UACC-62 melanoma. For the same compound, the growth in the assay with LOX IMVI melanoma is 21.4% (inactive); in the assay with SK-MEL-28 melanoma, 105% (inactive).
On to `Brc1cccc(-c2cc(-c3cnc4c(c3)OCCO4)n[nH]2)c1`, for which the growth in the assay on DU-145 prostate was 70.4% (inactive); in the assay on K-562 leukemia, 16.6% (inactive); with MALME-3M melanoma, 37% (inactive); in the assay with MDA-MB-231 breast, 68.8% (inactive); in the assay with RXF 393 renal it was 47.9% (inactive); in the assay on SF-268 CNS, 76.5% (inactive). For the same compound, the growth with SF-295 CNS was 51.5% (inactive); in the assay with SF-539 CNS it was 47.6% (inactive); in the assay on UACC-257 melanoma, 73.2% (inactive); in the assay on M14 melanoma, 27.1% (inactive); in the assay with HCT-15 colon, 21.1% (inactive); with HT29 colon, 18.8% (inactive). Also, the growth was 46.9% (inactive) in the assay with SNB-75 CNS; 59.8% (inactive) in the assay with SNB-19 CNS; 43.3% (inactive) in the assay on U251 CNS; 79.1% (inactive) in the assay on PC-3 prostate; 24.2% (inactive) in the assay on SK-MEL-5 melanoma; 55.5% (inactive) in the assay on UACC-62 melanoma. The growth in the assay on LOX IMVI melanoma is 37.1% (inactive); in the assay with SK-MEL-28 melanoma, 59% (inactive).
Regarding `O=C(CSc1nnc(-c2ccc(Cl)cc2)n1-c1ccccc1)Nc1ccccc1Cl`, the growth in the assay on DU-145 prostate is 68.4% (inactive); with K-562 leukemia, 67.1% (inactive); in the assay on MALME-3M melanoma it was 79.2% (inactive); in the assay on MDA-MB-231 breast, 44.8% (inactive); in the assay on RXF 393 renal, 74% (inactive); in the assay with SF-268 CNS, 81.5% (inactive). Also, the growth in the assay with SF-295 CNS was 31.5% (inactive); in the assay on SF-539 CNS, 52.1% (inactive); in the assay on UACC-257 melanoma, 95.1% (inactive); in the assay with M14 melanoma, 78.2% (inactive); in the assay with HCT-15 colon, 76.8% (inactive); in the assay with HT29 colon, 67.5% (inactive). In addition, the growth in the assay on SNB-75 CNS was 65.8% (inactive); in the assay on SNB-19 CNS it was 82.4% (inactive); in the assay on U251 CNS, 61.6% (inactive); in the assay on PC-3 prostate, 77.8% (inactive); with SK-MEL-5 melanoma, 95.4% (inactive); with UACC-62 melanoma, 95.7% (inactive). Besides, the values for the growth with LOX IMVI melanoma and in the assay on SK-MEL-28 melanoma were 15% (inactive) and 99.2% (inactive), respectively.
